# Data: the supplement of paper PMC6555819
# System: VDR:RXRa (NR concentration 270 nM, RXRa partner concentration 90 nM)
# Assay: PBM binding z-score (relative to random genomic background probes); higher = stronger binding; sequences stand for … in GC…GCGATTGACAGCGTAGAATGAAGG
# Method: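 Protein-binding microarray (Agilent 4x180K custom design, double-stranded 60-nt probes: 5' GC cap, 34-nt variable region, 24-nt constant primer region; full probe sequence given). Purified or IVT nuclear receptor:RXRα heterodimers (3:1 NR:RXRα, mostly 270:90 nM) or homodimers were incubated for 1 h in PBS with 2% milk and no ligand, then detected with Alexa488 antibodies. Fluorescence from o1-orientation probes (~5 replicates averaged) was converted to z-scores against 500 random hg19 background probes. Variable regions are seed direct-repeat (DR0–DR5) sites, all their single-nucleotide variants and half-site ablations.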
row,Sequence,PBM binding z-score
1,AGAACGACGGCACGCTGAGTTGATAGCAGAGTAG,-0.301
2,ATCTCTAGGTAAAAATTCAGTGAATCCCGAGGAT,-0.13
3,CGTCCAAGGTCAATGCTAGGTCGGTGAAAGCATT,4.11
4,TTACCAAGGTGAGCTGAGGTCGTTGCTCCAACTC,4.1
5,ATATGTAGGTTAGCCGGGGTCATTCAGACTAGGC,6.67
6,CGTCAAAGTTCAACTAAGGTAACGCAAAGCACGC,4.64
7,CGTCCAAGGTCAAAGGTCAGAGAAGAGATGACGG,6.75
8,ATCTCTAGGTAAGAATCAGTTCAGTGAAGAACGC,0.845
9,CCTACAGGGCCACGAAAGGTCATTGATTCAGTGA,4.61
10,ATAGGTAGGTTAGCTGGGGTCATTCAGACTAGGC,6.28
11,CCTAGTGGGCCATCAGGTCATTGATATCAACGTT,1.61
12,GCTTGTAGATCATGGTTAAGAAAGACTAAGCTAA,-0.404
13,ATCTCTAGGTAAAAATAGTTCAGTGAATGCAAAT,1.11
14,TCTCGGAGGACAGGAAAGGTCAGAGCTCGACATC,2.7
15,CCTACTGGACCATTCAGAGGTCATTGATCATATG,3.95
16,AAAATGAGGTTATTAAGATCAGGGAATTGCGGTC,2.47
17,ACTTACGGGTCAACAAGGTTATAGCACGCGTATA,7.08
18,TCATATCGGTAAAAGGTGAAAGTCGGTGTGGTAA,1.54
19,TATACAGGGTCAATGGCCAGAGTACGAATGTCGA,4.05
20,TAGCTTAGGTCATTGGGCCAGTATAGTACGCATC,2.4

row,Sequence,PBM binding z-score
1,CATATTAGTTGACCATAAGGGCAACCGAAGCTCG,0.551
2,CCGACTGGGGGAGAAAGGTTACCATACCATCCGG,1.42
3,GCGACTGGAGCAAAGCAGGTTACCATAAGGTTGG,-0.418
4,GCTGCTAGGTCAACTTATGGTCAGCTAAAGCTCG,2.04
5,GGAACGAGGACAAGTTGATAGCAGAGTTTGATGG,0.0641
6,CCTCGGAGGACTACAGGAGGTCAGAGCTGCCAGA,1.26
7,GCTAGTCGGTCAGTAAAAGGTCACACACCGGTCG,4.18
8,TCTTGTAGATCAATAGAGGTTAAGTAAGTGCGCT,2.65
9,AGTCAAAGTTCATCTAGCTAACGTAAGATATGCT,4.35
10,CCTACTGGGCCACGAAAGCTCATTGATTCAGTGA,-0.828
11,ATACCAAGGTGATCGTGAAGTCGTTGATACTAAC,0.0498
12,CCTCCGAGGACAGAAGGTCAGAGCTGTCCGCTTT,1.36
13,CCTGCTAGGTCCATGGTCAGCTAAAGCAGCTCGC,-0.591
14,CGTCCAAGGTCCTAGGAGGTCAGTGAAGACAGAT,2.88
15,TTACCAAGGGGAGCTGAGGTCGTTGATCCAACTC,2.08
16,CCAGACAGGTGAGAAGGTGACTCAGCCTCGATTA,-0.0388
17,ACTATTAGTTGACTTAGGGCAAGCGATACGACGC,0.174
18,AGAATGAGGTTATACGTAGATCAGGGGAGAAAGT,1.42
19,TAGCCTAGGTCGTGCGGGCCAGTATAGTGTCGGC,0.148
20,TCATATAGGTAATACAGGTAAAAGTCGGCATCTA,1.24
